# Screening results from PubChem.
# A selection: hits, their analogues and other compounds. The true share with any hit is near 3.7%.
# BJeLR lethal – MLPCN primary cell-based screen for lethality selective to Ras in HRASV12 cells; inhibition, % (test concentration not listed); 300,000 compounds, 0.17% hits; BJeLR (HRASV12) viability, CellTiter-Glo ATP luminescence, 48 h; in the data active = inhibition above about 50%; inconclusive = no clear call, values can overlap the other calls
# BoNT F protease – BoNT/F light chain protease inhibitors, primary screen, biochemical, flow cytometry, MLPCN library. inhibition, % at 10 µM. Botulinum neurotoxin type F light chain protease (Clostridium botulinum). AID 588497, 2011. 360,000 compounds, 0.22% hits. Multiplex microsphere protease cleavage assay; in the data active = inhibition above about 35%, passing the limit was not always enough; inconclusive = no clear call, values can overlap the other calls; note: plate controls were buffer without enzyme for full effect and enzyme alone for no effect
# Anthrax LF prot – Bacillus anthracis LF protease inhibitors, primary screen, biochemical, multiplex microsphere, MLPCN library. Lethal factor (Bacillus anthracis), P15917. multiplex microsphere protease cleavage assay. inhibition, % at 10 µM. 360,000 compounds, 0.12% hits. AID 588501, 2011; note: plate controls were buffer without enzyme for full effect and enzyme alone for no effect
# Target sequence (P15917 whole entry, looked up): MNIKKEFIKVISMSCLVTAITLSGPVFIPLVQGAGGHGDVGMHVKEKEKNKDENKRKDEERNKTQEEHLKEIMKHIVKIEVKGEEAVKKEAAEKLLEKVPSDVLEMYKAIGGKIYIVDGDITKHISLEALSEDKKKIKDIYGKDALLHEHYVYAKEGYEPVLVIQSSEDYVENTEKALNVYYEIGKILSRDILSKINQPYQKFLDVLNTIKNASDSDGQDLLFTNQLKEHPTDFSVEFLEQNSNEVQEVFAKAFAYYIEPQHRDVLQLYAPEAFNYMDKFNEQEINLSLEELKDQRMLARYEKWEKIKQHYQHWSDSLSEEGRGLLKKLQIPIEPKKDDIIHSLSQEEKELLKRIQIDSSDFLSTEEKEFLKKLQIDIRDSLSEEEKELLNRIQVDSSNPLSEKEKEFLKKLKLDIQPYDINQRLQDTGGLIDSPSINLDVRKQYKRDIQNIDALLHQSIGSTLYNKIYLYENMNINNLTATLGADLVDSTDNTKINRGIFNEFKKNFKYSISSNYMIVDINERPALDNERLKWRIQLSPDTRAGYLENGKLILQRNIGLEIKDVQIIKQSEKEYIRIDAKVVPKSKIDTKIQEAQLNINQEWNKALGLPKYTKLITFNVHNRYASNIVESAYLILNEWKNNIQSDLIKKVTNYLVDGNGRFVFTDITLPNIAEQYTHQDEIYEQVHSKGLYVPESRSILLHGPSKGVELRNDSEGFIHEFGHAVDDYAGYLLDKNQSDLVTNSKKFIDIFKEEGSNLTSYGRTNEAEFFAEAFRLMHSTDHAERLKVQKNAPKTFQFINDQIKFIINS
# BH1578 lux ind – inducers of Vibrio cholerae quorum light production without autoinducers, primary screen, BH1578 luxS cqsA deficient, single point. activation, % at 18.7 µM. AID 588436, 2011. 350,000 compounds, 0.16% hits. V. cholerae BH1578 lux reporter, luminescence, 6 h; in the data active = activation mostly above about 9.7%, no sharp cut-off; inconclusive = no clear call, values can overlap the other calls; inactive = mostly below about 3.7%
# Bead autofluor – flagged as autofluorescent in microsphere protease counterscreen | 360,000 compounds, 3.1% hits | fluorescence intensity (no concentration beside the values) | compound autofluorescence counterscreen, microsphere flow cytometry; active compounds read high; in the data active = fluorescence intensity above about 16000; inconclusive = no clear call, values can overlap the other calls
# BoNT-A LC inh2 – BoNT/A light chain protease inhibitors, primary screen, biochemical, flow cytometry, MLPCN library; Botulinum neurotoxin type A light chain protease (Clostridium botulinum A str. ATCC 3502); multiplex microsphere protease substrate cleavage; inhibition, % at 10 µM; 360,000 compounds, 0.17% hits; AID 588499, 2011; note: plate controls were buffer without enzyme for full effect and enzyme alone for no effect
# Numbers without * were called inactive; i = inactive; ? = inconclusive; . = not tested or not shown. Cut-off read from the data, not from the text of the source, unless noted: active = inhibition above about 30%; inconclusive = no clear call, values can overlap the other calls; inactive = below that.
SMILES,BJeLR lethal,BoNT F protease,Anthrax LF prot,BH1578 lux ind,Bead autofluor,BoNT-A LC inh2
COc1ccc(C(=O)Nc2ccc(N3CCN(Cc4ccccc4)CC3)cc2)cc1,-2.8,-7.2,2.3,-0.2,4152,-0.2
CC1=CC2=C(OC1N(C)C)c1cccc3cccc(c13)C2=O (stereo not given),15.1,9.8,23.4,2.9,21836*,15.0
O=C(c1[nH]c(C(F)(F)F)nc1-c1ccccc1)N1CCN(Cc2c(F)cccc2Cl)CC1,.,1.9,3.1,.,5831,0.2
COC(=O)c1sccc1-c1ccc(C(=O)Nc2cccnc2)o1,-2.1,2.2,-9.2,i,21993*,1.7
CC(C)NC(=S)N1CCN(Cc2ccc3c(c2)OCO3)CC1,7.3,-6.9,-5.3,-0.2,4330,-0.6
c1ccc(COc2ccc(-c3cc4nc(NCCCn5ccnc5)ccn4n3)cc2)cc1,.,-7.4,-6.6,-1.3,4934,-0.4
CCOC(=O)N1CCN(c2cc(N)c([N+](=O)[O-])cc2F)CC1,3.1,-0.5,0.0,-0.4,20374*,1.2
CCN(Cc1ccccc1)S(=O)(=O)c1csc(C(N)=O)c1,-8.4,-7.4,2.0,-0.3,4105,-0.3
COc1ccc(NC(=O)c2cc(C3CCCCN3C(=O)CCc3ccccc3)on2)c(C)c1 (stereo not given),.,4.9,-3.1,i,2880,-0.9
O=C(CCCSc1nc2ccccc2s1)NC1=NCCS1,0.9,-5.3,-0.4,i,23045*,1.1
Cc1cc(C)nc(N2CCC(C(=O)Nc3ccc4c(c3)CCC4)CC2)n1,-17.1,2.0,0.7,i,21599*,2.3
CCCN(C)C1CN(Cc2cn(Cc3cc(C)cc(C)c3)nn2)S(=O)(=O)C1 (stereo not given),.,-1.6,7.1,.,4230,0.1
COc1cccc(CN2CCC2(C)C(=O)Nc2ccc(Cl)c(Cl)c2)c1F (stereo not given),.,-13.4,3.4,-0.4,4012,-0.6
O=C(COc1ccc(S(=O)(=O)NC2CCCCC2)cc1Cl)N1CCN(c2ccccc2)CC1,4.4,5.2,-2.7,i,22544*,?
O=C(OCc1ccccc1)N1CCC2CC1c1cc(-c3ccc4c(c3)OCO4)ccc12 (stereo not given),.,-5.4,-0.7,-0.2,4045,-0.6
CCCn1[nH]cc(SC)c(=O)c1=O,2.8,-0.4,1.1,-0.7,16432*,?
CC1C(=O)N(Cc2cn(CCC3OCCCO3)nn2)CCS(=O)(=O)N1Cc1ccc(-c2ccc(Cl)cc2)cc1 (stereo not given),.,-8.8,-3.3,-0.5,3447,0.2
C/C=C/C=[N+](\[O-])C(C)/C(=N/O)c1ccc(F)cc1 (stereo not given),-12.9,-4.7,0.7,i,16840*,-2.5
O=C(Oc1ccc2c(c1)OCO2)c1cc2c(s1)CCC2,1.2,53.7*,-0.6,-6.1,3933,2.1
CC(=O)N1CCN(Cc2ccc(Br)s2)CC1,-10.5,2.7,-2.2,-0.6,22754*,0.7
CC1Oc2ccccc2N(CC(=O)N2CCCCC2)C1=O (stereo not given),-9.8,3.1,1.4,-0.3,3603,2.2
O=C1CCN(Cc2ccco2)C(=S)N1,.,-7.2,3.0,i,4124,-0.2
Cc1ccc(C(=O)O/N=C2\CCSc3ccc(C)cc32)cc1,6.4,0.5,-5.2,-2.1,19396*,?
CCCNC(=O)C1(C)CCN(C(=O)c2cccc(Cl)c2)C1 (stereo not given),.,-3.8,4.6,5.0,2870,0.1
O=C(Cc1ccccc1)NC1CCN(S(=O)(=O)c2ccc(C(=O)O)cc2)CC1,-12.8,0.9,-1.9,i,7370,-0.5
SMILES,BJeLR lethal,BoNT F protease,Anthrax LF prot,BH1578 lux ind,Bead autofluor,BoNT-A LC inh2
C[C@@H]1O[C@@H]1P(=O)(O)O,.,-12.4,-3.4,-0.6,4957,-1.4
CCC(=O)N1CCC1(C)C(=O)Nc1ccc(OC)c(OC)c1 (stereo not given),.,8.3,-2.2,i,3820,-0.3
COc1ccccc1CNc1nc(NCc2ccc3occc3c2)c2sccc2n1,.,-5.1,-1.6,-0.3,3943,-0.2
CCCCn1nnc(NC(=O)CCC)n1,-9.3,1.4,-3.7,-0.2,19212*,2.5
Brc1ccc(CNCc2cccs2)cc1,-5.3,-5.4,-1.0,0.3,2184,-0.1
O=C(c1ccc(Cl)cc1)N1CCC(c2nc(-c3cccs3)no2)CC1,-5.8,-5.8,-1.3,-0.2,23989*,-5.1
O=C(c1cccs1)N1CCN(S(=O)(=O)c2ccccc2)CC1,-0.7,-3.5,-1.9,-1.4,16321*,-0.9
CCc1nc2c(OCc3c(C)noc3C)cccn2c1N(C=O)Cc1ccccc1,.,-1.1,-0.2,0.1,3090,-0.3
CCOC(=O)[C@]12CCC=C1N(CCC1=CCCCC1)C(=O)[C@H](CC(=O)N1CCOCC1)C2,.,-0.4,0.0,.,5680,-0.1
Cc1ccc2c(c1)CC1(CN2C)C(=O)NC(=O)N(c2cc(C)ccc2C)C1=O (stereo not given),-3.4,2.7,-1.0,-5.6,22449*,1.3
COC(=O)c1sccc1NC(=O)c1csc(C)c1,11.0,0.6,-1.7,1.4,16143*,0.1
Nc1ccc(C(O)(C(F)(F)F)C(F)(F)F)cc1,-6.8,-0.1,0.4,i,16402*,-0.2
CCc1nc2ccc(C(=O)NCCN3CCNC3=O)cn2c1N(C)CCC(C)C,.,-6.4,0.1,i,3954,0.1
COc1cc(Cl)ccc1OC1(C)CCN(Cc2cccn2-c2nccs2)C1 (stereo not given),.,-23.4,-5.7,-0.1,4106,-0.7
CSc1ccc(N2CCN(CCCNC(=O)Nc3ccccc3F)CC2)cc1,11.2,-7.6,-2.2,1.6,24815*,-3.6
CCc1nnc(NC(=O)C2CCCCC2)s1,0.3,2.9,-7.2,i,22291*,1.7
C/C(=N\NS(=O)(=O)c1ccc(Cl)c([N+](=O)[O-])c1)c1cc2ccccc2o1,12.6,-12.1,0.5,-1.4,22417*,?
O=C(C1CCCN(Cc2cccc(F)c2)C1)N1CCCCC1 (stereo not given),12.7,2.0,-1.0,6.2,16903*,-0.4
COc1ccc(C)cc1NC(=O)c1ccc(NC(=O)CC2SC(N3CCCC3)=NC2=O)cc1 (stereo not given),-19.4,-0.2,-6.9,7.6*,6223,0.2
COc1ccc(NC(=O)Cn2cccc2)cc1Cl,-1.5,0.8,-1.6,-0.4,22292*,2.1
CC(Oc1ccccc1F)c1nnc(SCC(=O)NCc2ccc3c(c2)OCO3)o1 (stereo not given),.,-3.9,0.7,-2.5,9177,1.9
CCN(CC)C(=O)C1CCCN(Cc2ccccc2C(F)(F)F)C1 (stereo not given),-6.8,-0.2,-1.5,i,23390*,0.5
